Among the data in ChEMBL document CHEMBL4513146, “CO-ADD screening of Karazin Kharkiv National University (Ukraine) compounds” are Inhibition values, retold here.

In one assay the test system is Klebsiella pneumoniae. The conditions noted are these: Concentration 32 ug.mL-1;; ASSAY_TEST Inhibition of Bacterial Growth; detection method Absorption (OD600); MEDIA CAMHB; plate type 384well; NBS; CORNING #3640; time 18 hr.
A further assay concerns Candida albicans. The settings on record: Concentration 32 ug.mL-1; ASSAY_TEST Inhibition of Fungal Growth; detection method Absorption (OD530).
Another assay deals with Cryptococcus neoformans. The conditions noted are these: Concentration 32 ug.mL-1; ASSAY_TEST Inhibition of Fungal Growth; detection method Resazurin; Absorption (OD600-OD570); plate type 384well; NBS; CORNING #3640. Background: Resazurin is reduced to fluorescent resorufin, in cell work by metabolically active cells.

Each structure is given as a SMILES string. Entries with a potency or affinity are not part of this list.

Turning to `COc1cc(OC)c(NC(=O)Cn2nc3ccc(Sc4ccc(C)cc4)nn3c2=O)cc1Cl`, the Inhibition (in general, the relative decrease from the control value, in per cent) in the assay on Klebsiella pneumoniae is reported as -1.47%; in the assay on Candida albicans, 29.33%; in the assay on Cryptococcus neoformans, -7.45%.

Consider `Cc1ccc(-c2ccc3nnc(CCC(=O)NCc4cccc(Br)c4)n3n2)cc1`, for which the figures for the Inhibition in the assay on Klebsiella pneumoniae, in the assay on Candida albicans and in the assay with Cryptococcus neoformans were 20.54%, 1.13% and -54.18%, respectively.

For `COc1ccc(NC(=O)Cn2nc3c(N4CCCC4)nccn3c2=O)cc1`, the Inhibition in the assay with Klebsiella pneumoniae was 6.93%; in the assay on Candida albicans, 1.38%; in the assay with Cryptococcus neoformans, -6.3%.

In the case of `COc1ccc(-c2cc3c4nn(CC(=O)Nc5ccc(C)c(C)c5)c(=O)n4ccn3n2)cc1`, the Inhibition in the assay with Klebsiella pneumoniae is reported as 5.79%; in the assay with Candida albicans it was -0.09%; with Cryptococcus neoformans, -15.38%.

With `CC(C)c1nnc2c(SCC(=O)N3CCN(c4ccc(F)cc4)CC3)nc3ccccc3n12`, the values for the Inhibition in the assay on Klebsiella pneumoniae, with Candida albicans and in the assay on Cryptococcus neoformans were 12.93%, -0.12% and -22.8%, respectively.

`CC(C)(C)OC(=O)N1CCC(NC(=O)CCc2nnc3ccc(-c4ccccc4)nn23)CC1`: the Inhibition in the assay on Klebsiella pneumoniae is reported as 12.09%; with Candida albicans it was 0.97%; in the assay with Cryptococcus neoformans, -4.02%.

Take `C=Cc1ccc(CN(c2ccc3c(c2)OCO3)S(=O)(=O)c2ccc3nncn3c2)cc1`: the Inhibition is 11.26% in the assay on Klebsiella pneumoniae, 1.71% in the assay on Candida albicans and -6.68% in the assay on Cryptococcus neoformans.

`COc1ccccc1-n1ccn2c(SCC(=O)Nc3ccc4c(c3)OCO4)nnc2c1=O`: the Inhibition in the assay on Klebsiella pneumoniae is on record as 8.58%; in the assay on Candida albicans it was 4.47%; with Cryptococcus neoformans it was -4.47%.

As to `CC(C)c1nnc2c(SCC(=O)Nc3cccc(Cl)c3)nc3ccccc3n12`, the Inhibition is recorded as 10.95% with Klebsiella pneumoniae, 2.12% in the assay with Candida albicans and -14.08% in the assay with Cryptococcus neoformans.

As for `Cc1cc2nn(CC(=O)Nc3cccc(C)c3C)c(=O)n2c(Nc2ccc(F)c(C)c2)n1`, the results for the Inhibition in the assay on Klebsiella pneumoniae, with Candida albicans and with Cryptococcus neoformans were 8.99%, 3.16% and -7.96%, respectively.

As to `CCCCc1ccc(NC(=O)Cn2nc3c(N4CCSCC4)nc4ccccc4n3c2=O)cc1`, the Inhibition is recorded as 15.26% in the assay on Klebsiella pneumoniae, -0.87% in the assay with Candida albicans and -24.44% in the assay with Cryptococcus neoformans.

In the case of `Cc1nnc2ccc(S(=O)(=O)N(Cc3cccc(F)c3)c3cccc(F)c3)cn12`, the values for the Inhibition with Klebsiella pneumoniae, in the assay with Candida albicans and in the assay on Cryptococcus neoformans were 2.6%, 1.95% and -8.19%, respectively.

Consider `O=S(=O)(c1ccc2nncn2c1)N(Cc1cccc(Cl)c1)c1ccc2c(c1)OCO2`, for which the Inhibition is reported as 8.88% in the assay with Klebsiella pneumoniae, 1.66% with Candida albicans and -13.77% in the assay with Cryptococcus neoformans.

Turning to `COc1ccc(NC(=O)c2ccc3nn(CC(=O)Nc4ccc(C(C)=O)cc4)c(=O)n3c2)cc1`, the Inhibition is listed as 4.63% in the assay with Klebsiella pneumoniae, 12.89% in the assay with Candida albicans and -6.52% in the assay with Cryptococcus neoformans.

For the compound `CCc1ccc(NC(=O)CSc2nnc3ccc(C(=O)Nc4cccc(F)c4)cn23)cc1`, the Inhibition is 0.94% in the assay with Klebsiella pneumoniae, 1.65% in the assay on Candida albicans and -4.96% with Cryptococcus neoformans.

Consider `COc1cccc(C(=O)CSc2nnc3c(=O)n(-c4ccc(F)cc4)ccn23)c1`, for which the Inhibition with Klebsiella pneumoniae is 7.79%; with Candida albicans, 2.89%; with Cryptococcus neoformans it was -4.94%.

In the case of `CC(C)c1ccc(NC(=O)CSc2nnc3c(=O)n(-c4ccccc4)ccn23)cc1`, the Inhibition with Klebsiella pneumoniae is 7.22%; in the assay on Candida albicans it was -0.59%; in the assay on Cryptococcus neoformans, -12.85%.

Turning to `Cc1ccc(Cl)cc1NC(=O)CSc1nnc2ccc(C(=O)Nc3cccc(F)c3)cn12`, the results for the Inhibition with Klebsiella pneumoniae, with Candida albicans and in the assay with Cryptococcus neoformans were 3.53%, 4.15% and -1.38%, respectively.

On to `COc1ccc(N(Cc2ccc(OC)c(F)c2)S(=O)(=O)c2ccc3nncn3c2)cc1`, for which the Inhibition is listed as 12.76% in the assay with Klebsiella pneumoniae, 2.89% with Candida albicans and 0.06% in the assay on Cryptococcus neoformans.

Consider `O=C(Cn1nc2c(Sc3ccccc3)nccn2c1=O)Nc1ccc(Br)cc1F`, for which the Inhibition with Klebsiella pneumoniae is 9.23%; in the assay on Candida albicans, 5.59%; in the assay with Cryptococcus neoformans, -9.93%.

Consider `Cc1cccc(NC(=O)CSc2nnc3ccc(C(=O)Nc4cccc(F)c4)cn23)c1C`, for which the results for the Inhibition in the assay on Klebsiella pneumoniae, with Candida albicans and in the assay with Cryptococcus neoformans were -0.74%, 4.11% and -4.88%, respectively.

Consider `CCOc1ccc(NC(=O)Cn2nc3c(Sc4cccc(F)c4)nccn3c2=O)cc1`, for which the Inhibition in the assay with Klebsiella pneumoniae was -0.38%; in the assay on Candida albicans it was 0.06%; with Cryptococcus neoformans it was -4.31%.

On to `Cc1ccc(NC(=O)Cn2nc3ccc(-c4ccccc4)nn3c2=O)cc1`, for which the values for the Inhibition with Klebsiella pneumoniae, in the assay on Candida albicans and in the assay on Cryptococcus neoformans were 0.91%, 16.23% and -12.72%, respectively.

Regarding `Cc1ccc(N(CC(=O)OC(C)(C)C)S(=O)(=O)c2cccn3cnnc23)cc1`, the Inhibition in the assay with Klebsiella pneumoniae is 9.31%; in the assay with Candida albicans it was 3.93%; in the assay on Cryptococcus neoformans it was -6.45%.

As to `COc1ccc(C)cc1NC(=O)Cn1nc2ccc(SC(C)(C)C)nn2c1=O`, the values for the Inhibition with Klebsiella pneumoniae, in the assay with Candida albicans and in the assay on Cryptococcus neoformans were 5.72%, 3.1% and -12.69%, respectively.

As to `COc1cc(NC(=O)C(C)Sc2nnc3c(=O)n(-c4ccc(F)cc4)ccn23)cc(OC)c1` (stereo not given), the Inhibition is given as 6.23% with Klebsiella pneumoniae, 7.68% in the assay with Candida albicans and -7.14% with Cryptococcus neoformans.

On to `O=c1c2nnc(SCc3cccc(C(F)(F)F)c3)n2ccn1-c1ccc(Br)cc1`, for which the Inhibition in the assay with Klebsiella pneumoniae is recorded as 4%; in the assay on Candida albicans it was 27.57%; in the assay with Cryptococcus neoformans, -8.16%.

As to `COc1cc(NC(=O)Cn2nc3ccc(SC(C)C)nn3c2=O)cc(OC)c1`, the Inhibition in the assay on Klebsiella pneumoniae is 4.22%; in the assay on Candida albicans, 10.99%; in the assay with Cryptococcus neoformans, -7.98%.

In the case of `CC(=O)c1ccc(N2CCN(C(=O)CCc3nnc4c5cc(-c6ccccc6)nn5ccn34)CC2)cc1`, the values for the Inhibition with Klebsiella pneumoniae, in the assay with Candida albicans and in the assay on Cryptococcus neoformans were 14.87%, 3.08% and -8.28%, respectively.

Take `Cc1ccc(-c2ccc3nn(CC(=O)Nc4cccc(Cl)c4)c(=O)n3n2)cc1C`: the Inhibition is recorded as 4.06% in the assay with Klebsiella pneumoniae, 0.61% in the assay with Candida albicans and -15.53% with Cryptococcus neoformans.
